Rows were chosen to be rich in hits. Some 4.1% of all compounds tested hit in one or more screens of this group.
PRMT1 inh: inhibitors of human PRMT1. AID 652257. Q99873. inhibition, % at 2.79 µM. recombinant PRMT1, activity-based probe fluorescence polarization. 370,000 tested, 1.3% active;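 active = inhibition above about 21% made by adding two undisclosed values, limit read from the data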
LEDGF integ inh: blocks HIV-1 LEDGF/p75-dependent DNA integration; TR-FRET IN-LEDGF/p75 DNA integration, Eu/Cy5; inhibition, % at 3.7 µM; 370,000 tested, 0.64% active;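 active = inhibition above the screen-wide mean plus 3 SD, cut at about 13% in these data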;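 also: signal is the Cy5 over europium emission ratio at 671 and 618 nm; 0% = plate median of compound wells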
ABHD5-PLIN5 inh: ABHD5-PLIN5 protein interaction inhibition; 360,000 tested, 0.78% active; Split G. princeps luciferase complementation, luminescence, 4 h; inhibition, % at 4 µM;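 active = inhibition above the mean inhibition across every tested compound plus 3 SD, cut at about 22% in these data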;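 also: 0% = DMSO only wells and the 100% control is not disclosed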
Target sequence (Q00G26 whole entry, looked up): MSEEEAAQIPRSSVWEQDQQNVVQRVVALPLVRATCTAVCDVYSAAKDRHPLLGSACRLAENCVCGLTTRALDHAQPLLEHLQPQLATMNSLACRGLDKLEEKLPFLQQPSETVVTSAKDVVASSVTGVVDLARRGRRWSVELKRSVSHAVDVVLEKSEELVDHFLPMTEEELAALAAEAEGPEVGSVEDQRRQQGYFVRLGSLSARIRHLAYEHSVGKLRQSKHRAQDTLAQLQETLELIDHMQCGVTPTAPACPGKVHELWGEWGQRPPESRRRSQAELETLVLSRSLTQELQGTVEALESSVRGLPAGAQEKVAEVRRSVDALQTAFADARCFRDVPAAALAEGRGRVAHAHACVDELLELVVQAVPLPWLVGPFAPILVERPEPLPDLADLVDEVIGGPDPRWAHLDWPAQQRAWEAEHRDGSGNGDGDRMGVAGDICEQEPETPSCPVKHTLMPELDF
Target sequence (Q8WTS1 whole entry, looked up): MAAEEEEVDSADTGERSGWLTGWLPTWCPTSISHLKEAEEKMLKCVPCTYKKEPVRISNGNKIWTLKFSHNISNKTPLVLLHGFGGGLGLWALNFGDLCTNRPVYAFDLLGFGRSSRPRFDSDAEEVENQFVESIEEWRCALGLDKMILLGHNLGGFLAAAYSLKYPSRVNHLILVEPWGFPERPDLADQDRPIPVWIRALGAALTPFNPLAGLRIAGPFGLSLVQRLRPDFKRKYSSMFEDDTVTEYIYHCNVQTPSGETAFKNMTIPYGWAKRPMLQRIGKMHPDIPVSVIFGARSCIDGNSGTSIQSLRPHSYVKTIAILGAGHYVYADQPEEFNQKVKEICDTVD
MBD2 inh: MBD2-methylated oligo binding inhibition | Q9UBB5 | TR-FRET, MBD2 binding to methylated oligonucleotide | inhibition, % at 4.4 µM | 370,000 tested, 0.31% active | AID 686964; in the data active = inhibition above about 13%
UHRF1 binding: human UHRF1 methylated DNA binding inhibitors. Q96T88. UHRF1 binding to methylated oligo, TR-FRET. inhibition, % at 4.4 µM. 370,000 tested, 0.75% active; in the data active = inhibition above about 21%;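 also: UHRF1 SRA domain binding a hemimethylated CpG hairpin DNA probe; 0% = median of test compound wells and 100% = reference inhibitor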
rCAG RNA binder: molecules binding r(CAG) RNA repeats | r(CAG) RNA repeat, TO-PRO-1 dye displacement fluorescence | inhibition, % at 3 µM | 370,000 tested, 1.3% active;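 active = inhibition above the plate cutoff, the mean of all test compounds on that plate plus 3 SD, cut at about 35% in these data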;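 also: 0% = DMSO alone and 100% = 100 µM mitoxantrone as full dye displacement; higher means more dye released from RNA so lower well fluorescence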
PRMT1 confirm: confirmation of human PRMT1 inhibitors; shares compounds with PRMT1 inh; recombinant His-PRMT1, activity-based probe fluorescence polarization; inhibition, % at 2.79 µM; 3,300 tested, 42% active;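 active = mean inhibition across replicates above the hit cutoff derived for the earlier primary screen, cut at about 22% in these data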
An asterisk follows results filed as active; i = inactive; . = no result shown.

SMILES | PRMT1 inh | LEDGF integ inh | ABHD5-PLIN5 inh | MBD2 inh | UHRF1 binding | rCAG RNA binder | PRMT1 confirm
Cc1ccc(-c2ccc(/C=C/C(=O)c3ccccc3)o2)cc1 | 32* | -6 | 13 | -1 | 1 | 21 | 39*
Cn1cc(Br)c(NC(=O)/C=C/C(=O)O)n1 | 36* | 3 | 3 | -1 | 1 | 0 | 4
Cc1ccc(NC(=O)CSc2nnc(C)c(=O)n2N)cc1Cl | 5 | -7 | -5 | 2 | -1 | -1 | .
COC(=O)[C@]12C[C@H](CC(=O)N3CCOCC3)C(=O)N(Cc3ccc(Cl)cc3Cl)C1=C[C@H](C(C)(C)C)O[C@@H]2C | 1 | -2 | . | -7 | -2 | 3 | .
CCOC(=O)[C@@]12CCCC=C1N(CCc1ccc(Cl)cc1)C(=O)[C@H]2CC(=O)NCc1cccc2ccccc12 | -5 | 6 | . | -2 | -4 | 8 | .
Cc1cc(O)ccc1Nc1nc(-c2sc(N)nc2C)cs1 | 34* | 6 | -30 | -6 | -4 | 24 | 14
COc1ccc(C=Cc2ccc3ccccc3n2)c(OC)c1 | 147* | 7 | -8 | -18 | -20 | -22 | 7
FC(F)(F)c1ccc(Cl)c(-n2c(-c3cc(-c4ccco4)[nH]n3)n[nH]c2=S)c1 | 25* | 4 | -10 | -3 | 1 | 23 | 28*
N#Cc1c(-c2ccncc2)c2c([nH]c1=S)CCCC2 | 37* | -1 | -13 | -4 | -3 | 2 | 8
Cc1sc2ccccc2[n+]1CCC(C)S(=O)(=O)[O-] (centres undefined) | 36* | -3 | 1 | 4 | -3 | 6 | 34*
COc1ccccc1OC(=O)CCN1c2ccccc2Sc2ccccc21 | -1 | -1 | -1 | -4 | 2 | 6 | .
O=C(Nc1ccc(F)cc1)OCc1cn(Cc2ccc(F)cc2F)nn1 | -2 | -1 | . | -9 | 1 | -1 | .
CCOC(=O)c1cc(-c2ccc(F)cc2)n(CC(=O)NCc2cccnc2)c1C | 28* | 3 | 1 | 3 | -4 | -4 | 7
Cc1ccc2nc(C)cc(SCC(=O)N/N=C/c3ccco3)c2c1 | 52* | -6 | -2 | -2 | 2 | 5 | -3
Cc1ccc(S(=O)(=O)Nc2nc3ccccc3nc2NCc2ccco2)cc1 | 33* | 1 | 25* | -2 | -4 | -8 | 9
Nc1nc2c(ncn2[C@@H]2O[C@H](C(=O)NCC3CCCCC3)[C@@H](O)[C@H]2O)c(=O)[nH]1 | 6 | -4 | . | -3 | 2 | 3 | .
CN(C)/C=C1\C=C2C(=O)c3ccccc3N2C1=O | 111* | 2 | 1 | -13 | -38 | i | 54*
CCC[C@H]1[C@@H](OC(=O)NCc2cccc(C(F)(F)F)c2)CC[C@@]23CCCN2C(=O)CCC[C@@H]13 | -6 | 1 | . | -1 | -2 | . | .
CCCCn1nnnc1C(c1ccccc1)N1CCN(C/C=C/c2ccccc2)CC1 (centres undefined) | -7 | 4 | 13 | 3 | -1 | -3 | .
O=C(CSc1ccccn1)N1CCN(c2cccc(Cl)c2)CC1 | 47* | 0 | -6 | -1 | 2 | 4 | 53*
CCOC(=O)[C@@]12CCC3=C1N(CCC3)C(=O)[C@H](CC(=O)NCC1CCCCC1)C2 | -3 | 4 | . | -4 | 1 | -4 | .
O=c1oc2cc(O)ccc2s1 | 86* | -2 | -16 | -1 | 3 | 0 | 33*
CSc1ccc(/C=N/NC(=O)CNc2ccc3ccccc3c2)cc1 | 29* | 2 | 1 | -2 | -7 | 16 | 11
CCc1nnc(NC(=O)c2ccc(S(=O)(=O)N(CC)CC)cc2)s1 | 3 | -2 | -2 | 4 | 0 | 1 | .
O=C(N[C@H](C(=O)N1CCC[C@H]1C(=O)NC1CCCC1)C1CCCCC1)c1ccco1 | 0 | 3 | . | 1 | -1 | -2 | .
SMILES | PRMT1 inh | LEDGF integ inh | ABHD5-PLIN5 inh | MBD2 inh | UHRF1 binding | rCAG RNA binder | PRMT1 confirm
Cc1ccc(CNC(=O)OC(C)(C)C)c(/C=C/S(=O)(=O)NCCc2ccccc2)c1 | 29* | 4 | . | 6 | 2 | 2 | 2
O=C(O)/C=C/C(=O)Nc1ccccc1SC(F)(F)F | 61* | 2 | -1 | -3 | -1 | 0 | 36*
COc1ccccc1OCCCn1c(=O)oc2ccc(C)cc21 | -1 | -1 | 7 | -6 | -2 | -5 | .
O=C(NCC(c1ccccc1)c1ccccc1)[C@H](Cc1ccccc1)NC1(C(=O)NC2CCCCC2)CCCC1 | -3 | 2 | . | -4 | 0 | . | .
CC(C)Nc1nc(NCCN2CCNC2=O)c2sccc2n1 | 40* | -1 | 0 | 7 | 8 | 1 | -6
C=CCOC(=O)N[C@@H](c1coc2ccccc2c1=O)[C@@H](C)/C=C/CC(=O)OC | -1 | 6 | . | -6 | -3 | 1 | .
CC[C@@H]1C=C(C(=O)O)[C@H](c2ccc(C#N)cc2)N1S(=O)(=O)c1ccc(C)cc1 | 2 | 1 | -6 | 6 | 7 | 12 | .
C[n+]1c2n(c3ccccc31)N=C(c1ccc(Br)cc1)CS2 | 57* | 4 | -12 | -1 | -69 | 9 | 2
COc1cccc(/C=N/n2c(COc3ccccc3)n[nH]c2=S)c1OC | 27* | 2 | -7 | 1 | 3 | 29 | 8
COc1ccc(C2C(C#N)=C(N)Oc3c2ccc2cccnc32)cc1OC (centres undefined) | -3 | 0 | -1 | -3 | -10 | 3 | .
CCOc1ccc(N2C(=O)CC(N3CCC(O)(c4ccc(Br)cc4)CC3)C2=O)cc1 (centres undefined) | 56* | -2 | 4 | -3 | 4 | -5 | -1
O=C(Cc1c[nH]c2ccccc12)Nc1ccc(Nc2cccnc2)c(-c2ccc(Cl)c(Cl)c2)c1 | 2 | -1 | . | -2 | -5 | 15 | .
Nc1ccc(N2CCCC2)c(S(=O)(=O)Nc2cccc(C(F)(F)F)c2)c1 | 47* | -2 | -18 | -3 | -2 | 18 | 7
Cc1ccc(C(=O)/C=C/c2ccc(-c3ccccc3[N+](=O)[O-])o2)cc1 | 34* | -4 | 20 | 0 | 0 | 21 | -3
Cc1cc2nc3c(=O)[nH]c(=O)[nH]c3nc2c([N+](=O)[O-])c1N | 79* | 6 | -8 | 3 | 11 | -219 | 112*
COC(=O)c1ccc(CN(c2ccccn2)S(=O)(=O)c2ccccc2)cc1 | -1 | 2 | 4 | -4 | 3 | 2 | .
Cc1ccc(-c2nc3ccc(C)cn3c2Cc2cccc(Cl)c2)cc1 | -1 | 1 | -3 | -2 | 4 | 6 | .
COC(OC)c1nc(SCC(=O)Nc2cccc(Cl)c2)ncc1C(=O)O | 27* | -2 | -1 | -1 | -2 | 7 | 3
O=C(c1sc2cc(F)ccc2c1Cl)N1CCN(c2cccc(Cl)c2)CC1 | 5 | -2 | -7 | 5 | 0 | -1 | .
CC(C)C[C@H](NC(=O)N1CCOCC1)C(=O)N1CCC[C@H]1C(=O)NCc1ccccc1 | 4 | 2 | . | 4 | 4 | 1 | .
Cc1sc2nc(CSCC(=O)NC3(C#N)CCCCC3)[nH]c(=O)c2c1C | 25* | -1 | -2 | 6 | 1 | 9 | 5
COc1cccc(-c2csc(NNC(=O)c3cccs3)n2)c1 | 29* | 1 | -2 | -1 | -2 | 19 | 5
